Assay [1] in a line: qHTS assay to identify small molecule antagonists of the sonic hedgehog signaling (Shh) pathway (AID 1259369; calls by dose curve; also: nearly all actives have a fitted effect of over 45% in size; also: potency is read from the fitted curve at half-maximal effect). In outline: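 NIH/3T3-derived Gli1-Luc reporter cells plated 4 h, dosed with compound, then stimulated with conditioned medium for 24 h at 37 C. Firefly luciferase luminescence read after 30 min with detection reagent at room temperature.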
A general note: qHTS replaces the single test concentration by a dilution series.

Assay [2] has as its target Estrogen receptor beta (Homo sapiens) (UniProt Q92731). The experiment in a line: qHTS assay to identify small molecule agonists of the estrogen receptor beta (ER-beta) signaling pathway (AID 1259377; active = well fitted activation curve with a large enough effect in the signal ratio in the repeat runs, not every such curve was filed as active; the % refers to the signal ratio). The essentials:
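Read-out: beta-lactamase FRET fluorescence. Cell line: ER-beta-UAS-bla HEK293T in 2% charcoal-stripped FBS. Exposure: 16 hr at 37C. Substrate step: 2 h at room temperature.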

For assay [3] the target is unchanged. The assay is described as follows: qHTS assay to identify small molecule antagonists of the estrogen receptor beta (ER-beta) signaling pathway (AID 1259378; active = well fitted inhibition curve with a large enough effect in the signal ratio in the repeat runs, not every such curve was filed as active; the % refers to the signal ratio). In outline:
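ER-beta-UAS-bla HEK293T cells in 2% charcoal-stripped FBS medium treated with compound plus 1nM final 17-beta-estradiol for 16 hr at 37C. Beta-lactamase reporter read by FRET substrate fluorescence after 2 hours at room temperature.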

Assay [4] can be described thus: qHTS assay to identify small molecule agonists of the androgen receptor (AR) signaling pathway in the presence of an antagonist - cell viability counter screen (AID 1259379).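 Also: MDA-kb2 human breast cancer cells carrying an MMTV luciferase reporter; series mostly up to about 92 µM; nearly all actives have a fitted effect of over 25% in size.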 The essentials:
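MDA-kb2 cells (MMTV-luciferase, AR/GR), 3,000/well, 5 h attachment, then 3.0 µM nilutamide (final) and compounds at 15 concentrations. Viability by CellTiter-Fluor fluorescence after 16 h at 37 °C, 0% CO2, in the reporter wells.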

Assay [5] in a line: qHTS assay to identify small molecule agonists or antagonists of the thyroid stimulating hormone receptor (TSHR) signaling pathway - wild type cell line counter screen (AID 1259384; calls by dose curve). In outline: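 Wild-type Hek293 cells, 800/well, 18 h at 37C, then compound with Ro20-1724 for 30 min RT. cAMP by HTRF (cAMP-d2/anti-cAMP cryptate), 1 h RT, fluorescence read. 15 concentrations, triplicates.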

In assay [6] the target is Thyrotropin receptor (Homo sapiens) (UniProt P16473). The experiment in a line: qHTS assay to identify small molecule antagonists of the thyroid stimulating hormone receptor (TSHR) signaling pathway (AID 1259385; calls by dose curve; also: nearly all actives have a fitted effect of over 20% in size). The essentials: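 TSHR-HEK293 cells (800/well) plated 18 h, then compounds with Ro20-1724 and TSH at 1.5 ng/mL final, 30 min at room temperature. cAMP quantified by HTRF (cAMP-d2/anti-cAMP-cryptate, 1 h); 15 concentrations in triplicate.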
Chain of Thyrotropin receptor (Homo sapiens) (P16473 whole entry, looked up): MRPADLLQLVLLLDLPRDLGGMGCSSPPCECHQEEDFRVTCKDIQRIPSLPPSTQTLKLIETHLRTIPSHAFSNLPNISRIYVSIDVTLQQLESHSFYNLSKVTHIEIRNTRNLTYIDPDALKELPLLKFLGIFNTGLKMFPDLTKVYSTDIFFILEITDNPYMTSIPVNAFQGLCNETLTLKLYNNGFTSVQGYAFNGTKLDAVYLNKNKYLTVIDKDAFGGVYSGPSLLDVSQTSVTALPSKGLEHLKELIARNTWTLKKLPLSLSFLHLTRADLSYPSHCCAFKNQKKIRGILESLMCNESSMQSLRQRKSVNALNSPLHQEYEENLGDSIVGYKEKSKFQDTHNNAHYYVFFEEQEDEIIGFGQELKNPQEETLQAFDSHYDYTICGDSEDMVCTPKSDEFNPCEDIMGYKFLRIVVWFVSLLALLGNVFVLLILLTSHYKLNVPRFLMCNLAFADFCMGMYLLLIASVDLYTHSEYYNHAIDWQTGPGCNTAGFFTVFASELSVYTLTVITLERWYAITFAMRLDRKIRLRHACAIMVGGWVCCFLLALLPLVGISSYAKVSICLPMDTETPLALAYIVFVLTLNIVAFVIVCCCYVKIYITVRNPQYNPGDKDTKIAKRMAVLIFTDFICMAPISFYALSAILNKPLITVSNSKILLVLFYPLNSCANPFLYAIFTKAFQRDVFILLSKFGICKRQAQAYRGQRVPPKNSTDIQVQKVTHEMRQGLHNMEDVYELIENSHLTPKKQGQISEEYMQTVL

The target of assay [7] is Progesterone receptor (Homo sapiens) (UniProt P06401). The experiment in a line: qHTS assay to identify small molecule agonists of the progesterone receptor (PR) signaling pathway (AID 1346784; calls by dose curve; also: nearly all actives have a fitted effect of over 30% in size). In outline: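 Compounds were tested for PR agonism in HEK 293T cells bearing a beta-lactamase gene under UAS control. Treatment lasted 16 hr at 37C; signal came from fluorescence of a FRET substrate.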
Chain of Progesterone receptor (Homo sapiens) (P06401 whole entry, looked up): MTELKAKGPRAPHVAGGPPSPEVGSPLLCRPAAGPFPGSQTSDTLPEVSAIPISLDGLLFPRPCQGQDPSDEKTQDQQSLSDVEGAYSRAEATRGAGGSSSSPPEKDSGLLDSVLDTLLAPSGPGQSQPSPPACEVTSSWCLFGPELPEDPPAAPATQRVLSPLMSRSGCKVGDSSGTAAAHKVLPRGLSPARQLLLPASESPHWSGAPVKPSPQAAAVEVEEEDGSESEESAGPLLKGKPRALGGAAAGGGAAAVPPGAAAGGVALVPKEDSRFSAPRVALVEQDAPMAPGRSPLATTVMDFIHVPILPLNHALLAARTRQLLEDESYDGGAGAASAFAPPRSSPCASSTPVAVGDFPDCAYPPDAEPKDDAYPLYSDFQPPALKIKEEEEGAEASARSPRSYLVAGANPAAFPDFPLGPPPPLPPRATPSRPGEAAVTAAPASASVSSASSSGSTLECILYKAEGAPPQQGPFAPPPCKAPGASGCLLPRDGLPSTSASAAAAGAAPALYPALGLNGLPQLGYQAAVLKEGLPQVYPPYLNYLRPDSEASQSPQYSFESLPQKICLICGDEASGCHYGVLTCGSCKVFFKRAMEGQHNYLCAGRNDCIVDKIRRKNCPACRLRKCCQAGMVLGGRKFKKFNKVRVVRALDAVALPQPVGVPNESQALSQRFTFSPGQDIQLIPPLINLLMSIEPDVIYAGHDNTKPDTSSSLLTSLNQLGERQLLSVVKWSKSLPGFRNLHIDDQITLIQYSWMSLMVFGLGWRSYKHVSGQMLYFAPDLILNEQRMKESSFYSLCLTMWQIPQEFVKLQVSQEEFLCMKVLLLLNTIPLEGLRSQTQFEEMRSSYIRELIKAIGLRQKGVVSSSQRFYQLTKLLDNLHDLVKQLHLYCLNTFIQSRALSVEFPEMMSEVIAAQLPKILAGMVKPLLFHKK

The target is the same in assay [8]. The assay is described as follows: qHTS assay to identify small molecule antagonists of the progesterone receptor (PR) signaling pathway (AID 1346795; active = well fitted inhibition curve with a large enough effect in the signal ratio in the repeat runs, not every such curve was filed as active; the % refers to the signal ratio). The essentials:
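In HEK293T cells bearing the PR-UAS-bla reporter, compound effects on promegestone-driven (1 nM) beta-lactamase expression are assessed after 16 hr using a fluorescent FRET substrate incubated 2 hr at room temperature.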

A short description of assay [9]: qHTS assay to identify small molecule antagonists of the progesterone receptor (PR) signaling pathway - cell viability counter screen (AID 1346798). Also: series mostly up to about 92 µM; nearly all actives have a fitted effect of over 50% in size. In outline:
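Following a 4 hr attachment, PR-UAS-bla HEK293T cells in charcoal-stripped FBS medium were exposed to compounds with R5020 for 16 hr; CellTiter-Glo was added and luminescence read after 30 min at room temperature.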

Assay [10] is described as follows: qHTS assay to identify small molecule antagonists of the TGF-beta/Smad signaling pathway - cell viability counter screen (AID 1346824). Also: nearly all actives have a fitted effect of over 50% in size. The essentials:
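SBE-bla HEK 293T cells, incubated overnight, then compound plus 0.25 ng/mL TGF-beta1 (stock added) for 5 hr at 37 C. Viability was read in the same wells by CellTiter-Glo luminescence after 30 min at room temperature.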

The nature of assay [11]: qHTS assay to identify small molecule agonists of the TGF-beta/Smad signaling pathway - cell viability counter screen (AID 1346829). Also: top concentration of the series differs between compounds; nearly all actives have a fitted effect of over 45% in size. The essentials: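 Luminescence from CellTiter-Glo, read after a 30 min room-temperature incubation, gives cell viability of SBE-bla HEK 293T cells treated 5 hr with compounds at 37 C.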
Assay [12] deals with Thyrotropin-releasing hormone receptor (Homo sapiens) (UniProt P34981). The experiment in a line: qHTS assay to identify small molecule antagonists of the thyrotropin-releasing hormone receptor (TRHR) signaling pathway (AID 1346877; active = well fitted inhibition curve with a large enough effect in the repeat runs, not every such curve was filed as active; also: series mostly up to about 51 µM). The essentials: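 TRHR-expressing HEK293 cells loaded with calcium dye for 2 h at 37 C; compounds pre-incubated 5 min at room temperature before TRH challenge at 1 nM final. Intracellular calcium fluorescence read kinetically for 3 min; 15 concentrations in triplicate.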
Chain of Thyrotropin-releasing hormone receptor (Homo sapiens) (P34981 whole entry, looked up): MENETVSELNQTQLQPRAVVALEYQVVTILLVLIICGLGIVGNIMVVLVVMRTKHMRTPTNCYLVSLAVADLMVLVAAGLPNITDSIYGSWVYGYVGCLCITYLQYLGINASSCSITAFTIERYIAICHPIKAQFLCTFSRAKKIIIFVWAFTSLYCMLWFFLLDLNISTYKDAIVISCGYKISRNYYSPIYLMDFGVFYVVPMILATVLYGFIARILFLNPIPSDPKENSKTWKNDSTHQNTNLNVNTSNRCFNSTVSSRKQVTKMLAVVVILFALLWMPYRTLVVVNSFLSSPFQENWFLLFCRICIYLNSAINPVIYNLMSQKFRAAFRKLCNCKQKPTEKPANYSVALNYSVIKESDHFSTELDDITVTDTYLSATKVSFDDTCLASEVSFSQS

Assay [13] shares this target. The assay is described as follows: qHTS assay to identify small molecule agonists of the thyrotropin-releasing hormone receptor (TRHR) signaling pathway (AID 1346891; calls by dose curve; also: series mostly up to about 58 µM). In outline:
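Screening of agonists relied on calcium signalling in HEK293 cells expressing human TRHR: dye loading 2 h at 37 °C preceded compound addition and a 3-min fluorescence time course.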

Assay [14] is described as follows: qHTS assay to identify small molecule agonists of the estrogen receptor beta (ER-beta) signaling pathway - cell viability counter screen (AID 1259380). Also: nearly all actives have a fitted effect of over 30% in size. The essentials: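 ER-beta-UAS-bla HEK293T cells in medium with 2% charcoal-stripped FBS, pre-incubated 6 hr, then treated 16 hr at 37C. Cytotoxicity read in the same wells by CellTiter-Glo luminescence after 30 min at room temperature.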

In assay [15] the target is Androgen receptor (Homo sapiens) (UniProt P10275). The assay is described as follows: qHTS assay to identify small molecule agonists of the androgen receptor (AR) signaling pathway in the presence of an antagonist (AID 1259381; calls by dose curve; also: nearly all actives have a fitted effect of over 15% in size). In outline: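 MDA-kb2 cells carrying MMTV-luciferase (AR/GR responsive), 3,000 cells/well, co-treated with 3.0 uM nilutamide final. Compounds at 15 concentrations, 16 hr at 37C without CO2. Luciferase luminescence read after 30 min with ONE-Glo.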
Chain of Androgen receptor (Homo sapiens) (P10275 whole entry, looked up): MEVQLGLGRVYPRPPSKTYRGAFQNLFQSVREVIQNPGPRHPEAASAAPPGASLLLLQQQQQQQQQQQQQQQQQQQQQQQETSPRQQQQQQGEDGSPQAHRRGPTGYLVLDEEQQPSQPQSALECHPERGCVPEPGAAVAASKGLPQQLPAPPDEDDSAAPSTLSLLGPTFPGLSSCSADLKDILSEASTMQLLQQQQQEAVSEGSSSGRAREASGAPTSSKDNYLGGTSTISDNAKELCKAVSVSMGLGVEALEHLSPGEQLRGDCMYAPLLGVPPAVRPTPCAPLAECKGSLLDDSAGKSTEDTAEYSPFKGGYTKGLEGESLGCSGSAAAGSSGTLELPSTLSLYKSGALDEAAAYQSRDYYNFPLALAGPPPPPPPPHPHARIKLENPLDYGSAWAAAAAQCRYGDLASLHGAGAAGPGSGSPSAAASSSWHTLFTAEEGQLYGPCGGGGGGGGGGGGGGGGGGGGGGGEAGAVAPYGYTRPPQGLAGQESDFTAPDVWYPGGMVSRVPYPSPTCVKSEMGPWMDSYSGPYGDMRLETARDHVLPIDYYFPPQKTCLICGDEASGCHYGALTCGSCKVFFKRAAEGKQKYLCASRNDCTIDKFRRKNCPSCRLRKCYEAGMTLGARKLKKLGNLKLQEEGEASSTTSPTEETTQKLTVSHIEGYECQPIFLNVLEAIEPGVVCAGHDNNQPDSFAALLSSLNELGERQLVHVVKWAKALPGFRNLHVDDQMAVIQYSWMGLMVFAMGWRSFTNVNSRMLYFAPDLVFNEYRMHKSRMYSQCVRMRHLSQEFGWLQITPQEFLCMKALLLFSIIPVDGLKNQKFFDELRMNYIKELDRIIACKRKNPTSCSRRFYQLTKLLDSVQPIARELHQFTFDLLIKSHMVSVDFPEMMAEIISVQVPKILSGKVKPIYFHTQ

Assay [16] is described as follows: qHTS assay to identify small molecule antagonists of the estrogen receptor beta (ER-beta) signaling pathway - cell viability counter screen (AID 1259382). Also: series mostly up to about 92 µM; nearly all actives have a fitted effect of over 55% in size. In outline:
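ER-beta-UAS-bla HEK293T cells in 2% charcoal-stripped FBS medium, treated with compound plus 1 nM 17-beta-estradiol for 16 h at 37C. Viability read by CellTiter-Glo luminescence after 30 min at room temperature in the same wells.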

For assay [17], the target named is Estrogen receptor (Homo sapiens) (UniProt P03372). The assay is described as follows: qHTS assay to identify small molecule agonists of the estrogen receptor alpha (ER-alpha) signaling pathway in the presence of an antagonist (AID 1259383; calls by dose curve; also: top concentration of the series differs between compounds; nearly all actives have a fitted effect of over 15% in size). The essentials:
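VM7Luc4E2 cells express endogenous full-length ER-alpha with an ERE-luciferase reporter and were hormone-deprived for 5 days. Compounds at 15 concentrations were added with 10.0nM ICI-182,780 for 22hr at 37C. Luminescence was read with ONE-Glo.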

Assay [18] can be described thus: qHTS assay to identify small molecule agonists of the estrogen receptor alpha (ER-alpha) signaling pathway in the presence of an antagonist - cell viability counter screen (AID 1259386).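 Also: series mostly up to about 92 µM; cells exposed to compounds for 22 h at 37 °C before the viability read; nearly all actives have a fitted effect of over 30% in size.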 In outline: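 Cell viability in VM7Luc4E2 cells (endogenous full-length ER-alpha) measured by CellTiter-Fluor fluorescence in the same wells as the luciferase screen. Cells pre-cultured 5 days in charcoal-stripped serum, then treated 22 h with compounds at 15 concentrations plus 10.0nM ICI-182,780.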

A short description of assay [19]: qHTS assay to identify small molecule agonists of the TGF-beta/Smad signaling pathway (AID 1346859; active = well fitted activation curve with a large enough effect in the signal ratio in the repeat runs, not every such curve was filed as active; the % refers to the signal ratio; also: series mostly up to about 77 µM). The essentials:
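Each well held 4,000 SBE-bla HEK 293T cells incubated overnight before compound addition; 5 hr later the cleavable FRET substrate went on for 2 hr at room temperature, and fluorescence was read at two emissions.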

Assay [20] can be described thus: qHTS assay to identify small molecule agonists of the progesterone receptor (PR) signaling pathway - cell viability counter screen (AID 1346799; calls by dose curve; also: nearly all actives have a fitted effect of over 45% in size). In outline: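 Here, 3,000 PR-UAS-bla HEK293T cells per well were treated with compounds for 16 hr after a 6 hr preincubation at 37C and 5% CO2; cell viability is the CellTiter-Glo luminescence signal.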

Unmarked numbers belong to inactive results. Inconclusive results are not listed. Active and inactive are the calls of the source. Unless noted, calls follow the shape of the dose curve; as a rule, active = well fitted curve in the direction sought with a large enough effect in the repeat runs; inconclusive = weak or mixed curves; inactive = no such curve, though single readings can be large; an effect the other way counts as inactive or inconclusive.

The values that follow come from PubChem BioAssay (Tox21).

Chain of Estrogen receptor (Homo sapiens) (P03372 whole entry, looked up): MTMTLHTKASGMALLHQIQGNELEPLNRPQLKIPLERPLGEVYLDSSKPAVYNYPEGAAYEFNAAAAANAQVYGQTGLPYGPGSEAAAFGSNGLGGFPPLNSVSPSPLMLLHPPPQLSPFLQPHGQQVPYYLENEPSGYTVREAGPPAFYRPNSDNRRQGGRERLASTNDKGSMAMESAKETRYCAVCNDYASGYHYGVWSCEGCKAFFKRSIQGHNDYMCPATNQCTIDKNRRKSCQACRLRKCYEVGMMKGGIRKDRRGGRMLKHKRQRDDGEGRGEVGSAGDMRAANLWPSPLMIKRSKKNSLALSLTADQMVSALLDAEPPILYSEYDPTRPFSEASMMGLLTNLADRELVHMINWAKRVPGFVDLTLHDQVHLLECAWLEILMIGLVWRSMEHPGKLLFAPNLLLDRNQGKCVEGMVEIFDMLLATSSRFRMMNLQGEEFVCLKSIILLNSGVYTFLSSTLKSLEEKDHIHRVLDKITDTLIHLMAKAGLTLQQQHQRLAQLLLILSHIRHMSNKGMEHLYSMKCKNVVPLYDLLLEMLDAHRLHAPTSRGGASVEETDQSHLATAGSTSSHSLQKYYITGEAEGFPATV
Chain of Estrogen receptor beta (Homo sapiens) (Q92731 whole entry, looked up): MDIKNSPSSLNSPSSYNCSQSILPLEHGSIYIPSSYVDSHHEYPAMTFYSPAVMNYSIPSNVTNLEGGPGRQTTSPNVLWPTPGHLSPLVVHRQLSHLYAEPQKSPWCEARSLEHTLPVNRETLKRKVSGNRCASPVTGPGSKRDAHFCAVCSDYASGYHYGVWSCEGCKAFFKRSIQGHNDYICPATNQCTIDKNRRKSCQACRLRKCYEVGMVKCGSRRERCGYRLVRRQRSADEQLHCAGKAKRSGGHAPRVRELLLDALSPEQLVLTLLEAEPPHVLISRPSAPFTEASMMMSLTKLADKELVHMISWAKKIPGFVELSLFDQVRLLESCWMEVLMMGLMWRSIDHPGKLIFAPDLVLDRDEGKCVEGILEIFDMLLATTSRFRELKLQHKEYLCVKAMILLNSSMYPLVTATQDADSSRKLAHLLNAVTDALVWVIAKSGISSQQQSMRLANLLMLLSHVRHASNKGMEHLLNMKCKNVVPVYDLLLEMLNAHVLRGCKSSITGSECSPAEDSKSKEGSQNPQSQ

`C=CC(=O)OCCOc1ccccc1`: the Potency in [1] is 61.1 µM (active). Further, the Potency result in assay [2], in assay [3], in assay [4], in [5], in assay [6] and in assay [7] was “inactive” each time. Besides, the Potency result in assay [8], in assay [9], in assay [10] and in [13] was “inactive” each time. Also, the outcome in assay [11] and in [12] was inactive.

Regarding `O=C1CCCCCCCCCCCC(=O)OCCO1`, the Potency entry in [1], in [2], in [3], in [4], in assay [14] and in assay [15] was “inactive” in each case. Further, the Potency result in assay [16], in assay [17], in assay [5], in assay [18], in [7] and in assay [8] was “inactive” in each case. Besides, the Potency result in assay [10], in assay [19] and in assay [13] was “inactive” throughout. Further, the outcome in assay [11] and in assay [12] was inactive.

For `O=C(O)C(S)C(S)C(=O)O` (configuration not stated), the Potency result in assay [1], in assay [2], in assay [3], in [4], in assay [14] and in assay [16] was “inactive” in each case. The Potency result in assay [5], in [6], in assay [18], in [7], in assay [8] and in [9] was “inactive” throughout. The Potency result in assay [20], in assay [10] and in [19] was “inactive” each time. In addition, the outcome in assay [11] was inactive.

For the compound `CC(C)(COC(=O)c1ccccc1)COC(=O)c1ccccc1`, the Potency entry in [1], in [2], in [3], in assay [4], in [14] and in assay [16] was “inactive” in each case. The Potency entry in assay [6], in assay [7], in [9], in [10] and in [19] was “inactive” throughout. For the same compound, the outcome in assay [11] and in assay [12] was inactive.

Turning to `CN(C)CCN(Cc1ccsc1)c1ccccn1`, the Potency result in assay [1], in assay [2], in assay [3], in assay [4], in assay [14] and in assay [15] was “inactive” throughout. In addition, the Potency entry in assay [17], in [18], in assay [7], in [8], in assay [9] and in [20] was “inactive” in each case. The Potency entry in assay [13] was “inactive”. The result in assay [11] and in [12] was inactive.

For `Nc1cc(C(=O)O)c(O)c(S(=O)(=O)O)c1`, the Potency entry in assay [1], in assay [2], in assay [3], in [4], in assay [14] and in assay [16] was “inactive” throughout. Further, the Potency entry in [18], in assay [7], in [8], in assay [10], in assay [19] and in assay [13] was “inactive” throughout. The compound was called inactive in assay [11] and in assay [12].

In the case of `CCN(CC)CCNC(=O)c1cc(Br)c(N)cc1OC`, the Potency result in assay [1], in assay [2], in assay [3], in assay [4], in assay [14] and in assay [16] was “inactive” in each case. Also, the Potency result in assay [17], in assay [5], in assay [6], in assay [7], in assay [9] and in assay [20] was “inactive” throughout. The Potency entry in assay [10] and in assay [19] was “inactive” throughout. Further, the compound was called inactive in assay [11] and in assay [12].

`NCc1ccccc1Sc1ccccc1CO`: the Potency entry in assay [1], in assay [2], in assay [3], in assay [4], in [14] and in [15] was “inactive” throughout. In addition, the Potency result in assay [16], in [17], in [5], in assay [6], in assay [18] and in assay [7] was “inactive” throughout. Besides, the Potency entry in assay [8], in assay [9], in [19] and in [13] was “inactive” in each case. The compound was called inactive in assay [11] and in [12].
